PubChem BioAssay (NCI)
Compounds without any hit were thinned out: in the full panel of roughly 83,000, 20% have a hit.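 Values shown are percent growth following 48 h exposure of cells in 96-well plates to a single concentration of compound; below 10 was considered active.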 A number with no mark means an inactive call. Activity calls are given as the source filed them.

System: HL-60(TB) leukemia
Assay: NCI-60 one-dose screen, 48 h (100 = growth as untreated, 0 = no growth, -100 = all killed)
Conditions: 10 µM unless noted

| SMILES | growth |
| --- | --- |
| CC(=O)Nc1ccc2c(c1)/C(=C\C=C/c1ccc([N+](C)(C)C)cc1)c1ccccc1-2 | 43.7% |
| C=C1c2nc3ccccc3n2C=C(c2cccc(Cl)c2)N1Cc1ccc(OC)cc1 | -25% (active) |
| Cc1c(Cl)cccc1C(=O)Nc1nc2c(s1)CN(C(=O)c1ccc(C(F)(F)F)cc1)CC2 | -21.8% (active) |
| COc1cc(C(=O)c2cc(C)c3[nH]c4ccc(Cl)cc4c3c2C)cc(OC)c1OC | 0.383% (active) |
| Cc1cccc(NC2=C(Cl)C(=O)c3nc(C)ccc3C2=O)c1 | -14.9% (active) |
| C1=C(Cc2ccccc2)n2cnc3ncnc(c32)S1 | 75.1% |
| Cc1cc(=O)oc2cc(Oc3nc(-c4cccs4)cn4c(-c5cccs5)cnc34)ccc12 | 77.6% |
| Cc1nc2sc(C(=O)Nc3ccccc3)c(N)c2cc1C(=O)/C=C/c1ccccc1 | 3.44% (active) |
| CC(C)Nc1cc(-c2c[nH]c(C(=O)N[C@H](CO)c3cccc(Cl)c3)c2)c(Cl)cn1 | 3.3% (active) |
| C[C@H]1[C@H](C)CC[C@]2(C(=O)NCCNCCN)CC[C@]3(C)C(=CC[C@@H]4[C@@]5(C)CCC(=O)C(C)(C)[C@@H]5CC[C@]43C)[C@H]12 | -58.5% (active) |
| Cc1ccc(S(=O)(=O)OC[C@@]2(C)CC[C@]3(C)CC[C@]4(C)C(=CC[C@@H]5[C@@]6(C)CCCNC(C)(C)[C@@H]6CC[C@]54C)[C@@H]3C2)cc1 | -63% (active) |
| COc1ccc(/C=C(/C(=O)N2CCN(c3ccccc3)CC2)c2cc(OC)c(OC)c(OC)c2)cc1O | -34.5% (active) |
| COc1cc2c(c(OC)c1OC)CCC(c1cccc(C(=O)Nc3ccc([N+](=O)[O-])cc3)c1)O2 (stereo unspecified) | 38.8% |
| O=C(CCNNC(=O)c1ccncc1)NCc1ccccc1 | 70.1% |
| Cc1ccc(NC(=O)Cn2nncc2CN2C(=O)CSC2=O)cc1C | 95% |
| Cc1cnc(N)s1 | 97.7% |
| Cc1nn(CC(=O)O)c2c1C(=O)CC(C)(C)C2 | 100% |
| N#CC(C#N)N=Nc1ccc(Cl)cc1Cl | 53% |
| CCOC(=O)C(Cc1ccccc1)n1c(O)c(/C=N/c2ncc(Cc3ccc(Cl)cc3Cl)s2)sc1=S (stereo unspecified) | -35.2% (active) |
| O=C(CNCCN1CCOCC1)N1c2cccc3cccc(c23)N(C(=O)CNCCN2CCOCC2)C1c1cn(-c2ccccc2)nc1-c1cccc([N+](=O)[O-])c1 | 67.6% |
| COc1ccc(C2N(c3cc(OC)c(OC)c(OC)c3)C(=O)C2(F)F)cc1F (stereo unspecified) | 0.936% (active) |
| O=C1c2ccccc2C2(c3ccc(O)cc3)c3ccccc3Oc3cccc1c32 (stereo unspecified) | 1.45% (active) |

| SMILES | growth |
| --- | --- |
| O=S(=O)(NCCNc1nccc(-c2c(-c3ccc(F)c(O)c3)nc3sccn23)n1)c1ccc(O)cc1 | 41.8% |
| COc1cc(C)c2c(=O)c3c(oc2c1)C(=O)c1c(O)c(OC)cc(O)c1C3=O | -45.4% (active) |
| Nc1cc(C(=O)O)cc(-n2c(O)c(C=C3N=c4ccccc4=N3)sc2=S)c1 | 101% |
| Nc1nc(-c2ccc(Cl)cc2)cc(-c2cc3ccccc3oc2=O)n1 | 125% |
| CCCc1cc2c(cc1Br)OCO2 | 103% |
| COC(/C=C/c1ccc([N+](=O)[O-])cc1)OC | 42% |
| CCCC/C=C/[C@@H]1C[C@H]1CCO | 111% |
| CCc1ccc(-c2ccc(=O)n(-c3ccc(S(N)(=O)=O)cc3)n2)cc1 | -4.27% (active) |
| CC(=O)OC[C@]12CCC(C)(C)C=C1[C@H]1CC[C@@H]3[C@@]4(C)CCCNC(C)(C)[C@@H]4CC[C@@]3(C)[C@]1(C)CC2 | 0.652% (active) |
| C=C1CCC2C3(C)COC(c4ccc(OC)cc4Br)OC3CCC2(C)C1/C=C/C1=CCOC1=O (stereo unspecified) | 31.8% |
| CC1=C(C/C=C(\C)CCC[C@H](C)CCC[C@H](C)CCCC(C)C)C(=O)c2ccccc2C1=O | 105% |
| O=C(O)c1cn(C2CC2)c2cc(N3CCN(S(=O)(=O)c4ccc(Cl)c(Cl)c4)CC3)c(F)cc2c1=O | -38.3% (active) |
| C(=C\c1c[nH]c2ccccc12)/c1ccc2ccccc2n1 | 2.85% (active) |
| CCS(=O)(=O)Nc1cccc(Nc2c3cccc(C)c3nc3c(C)cccc23)c1OC | -16.4% (active) |
| Oc1c(N=Nc2nn[nH]n2)ccc2ccccc12 | 98.2% |
| Nc1ncnc2c1C(c1ccc(Br)cc1)c1sc3c(F)cccc3c1O2 (stereo unspecified) | 119% |
| Cc1ccc(/C=C(\C#N)c2cc3ccccc3n2C)cc1 | 4.45% (active) |
| O=S(=O)(NCCNc1nccc(-c2c(-c3ccc(F)c(O)c3)nc3sccn23)n1)c1ccc(F)cc1 | 12.7% |
| NC(=S)N/N=C/c1cn(-c2ccccc2)nc1-c1cc2ccccc2oc1=O | 20.4% |
| NC(C(=O)O)C(O)c1ccco1 (stereo unspecified) | 116% |
| C[N+](C)(C)CC(=O)N/N=C\c1ccco1 | 53% |
| Nc1ncn(C2OC(CO)C(O)C2O)c(=O)n1 (stereo unspecified) | -44.6% (active) |

| SMILES | growth |
| --- | --- |
| O=S(=O)(NCCNc1nccc(-c2c(-c3cccc(F)c3)nc3occn23)n1)c1ccc(C(F)(F)F)cc1 | 106% |
| O=[N+]([O-])/C(=C/c1ccccc1)c1ccccc1 | 85.6% |
| Clc1nc(N2CCC[N+]3(CC2)CC[N+]2(CCCNCC2)CC3)nc(N2CCC[N+]3(CC2)CC[N+]2(CCCNCC2)CC3)n1 (stereo unspecified) | 97% |
| COc1ccc(Cn2cc3c(c2-c2ccccc2)CCc2cnoc2-3)cc1OC | 7.72% (active) |
| O=C1c2ccccc2C(=O)c2c([N+](=O)[O-])ccc(Cl)c21 | 111% |
| CCCCc1nc(Cl)c(CO)n1Cc1ccc(-c2ccccc2-c2nn[nH]n2)cc1 | 110% |
| COc1cccc(-c2nn(-c3ccccc3)cc2-c2ccnc(NCCCNS(=O)(=O)c3ccc(Br)cc3)c2)c1 | 43.3% |
| NNCCc1ccc(NC(=O)CCCc2ccc(C(=O)Nc3ccccc3N)cc2)cc1 | 32.6% |
| CCOC(=O)c1c(C)nc2c(c1N)/C(=C/c1cc(OC)c(OC)c(OC)c1)C(=O)N2c1ccc(OC)cc1 | 28.2% |
| COC(=O)CCC1=C(C)C(C)=N/C1=C\c1[nH]c(-c2ccc[nH]2)cc1OC | -21.8% (active) |
| c1ccc(Nc2nc(-c3ccccn3)cs2)nc1 | 1.61% (active) |
| CN1CCN(c2ccc(Nc3ncc(Cl)c(NC[C@@H]4CCCO4)n3)cc2)CC1 | -6.65% (active) |
| CCOC(=O)c1ccc(Nc2ccnc(SCC(=O)c3ccc(C#N)cc3)n2)cc1 | 75.6% |
| CCOC(=O)c1sc2nc(-c3cc(OC)c(OC)c(OC)c3)nc(N3CCOCC3)c2c1C | 24.7% |
| O=S(=O)(NCCNc1nccc(-c2c(-c3ccc(F)c(O)c3)nc3occn23)n1)c1ccc(Cl)cc1 | 96.6% |
| CCN(CC)CCn1c(=O)c2cc(OC)c(OC)cc2c2ccc3cc4c(cc3c21)OCO4 | 3.79% (active) |
| CCCCCCCCNc1cccc2c1C(=O)c1ccccc1C2=O | 73% |
| O=C1CCCCC=C1C[N+](=O)[O-] | 0.0104% (active) |
| O=C(Nc1ccc(Cl)cc1)c1cc(NCc2cc(O)ccc2O)ccc1O | 0.347% (active) |
| CCN(CC)CCC(CNc1c2ccc([N+](=O)[O-])cc2nc2cc(OC)c(OC)cc12)c1ccccc1 (stereo unspecified) | -15.9% (active) |
| COc1ccc(C(=O)c2cc(F)c(F)c(OC)c2F)cc1OC(=O)CCl | 11.7% |
| COc1ccc(C2=NN(C(=O)c3cc(OC)c(OC)c(OC)c3)C(c3ccc(N(C)C)cc3)C2)cc1 (stereo unspecified) | -18.4% (active) |

| SMILES | growth |
| --- | --- |
| COc1ccc(-c2cnnc3c(-c4cccc(C(F)(F)F)c4)cnn23)cc1 | 60.2% |
| C1CCCCNCCC1 | 114% |
| CCN(CC)CCCNc1nccc2ccc(Cl)cc12 | 99.4% |
| O=C1C(Cl)=C(NCCCCCCNC2=C(Cl)C(=O)c3ccccc3C2=O)C(=O)c2ccccc21 | 55.7% |
| CCN(CC)N=Nc1nn(C(=O)Nc2ccc(Cc3ccccc3)cc2)c2ccc(Cl)cc12 | 60.4% |
| NC(=O)/C=C/C(=O)c1c(Cl)cccc1Cl | -21.6% (active) |
| Cc1ccccc1CNc1c2ccccc2nc2ccccc12 | 15.3% |
| CCC(c1ccc(OC)cc1)C(CC)c1ccc(O)c(CN2CCCCC2)c1 (stereo unspecified) | 52.6% |
| CCCN1CCN(c2ccc3nc(-c4ccc5nc(-c6cc(OC)ccc6OC)[nH]c5c4)[nH]c3c2)CC1 | 106% |
| CC(C)CSc1nc(NN)c(C#N)c(-c2ccccc2)n1 | 106% |
| O=C(COc1ccc(/C=C2\Cc3ccc(Cl)cc3C2=O)cc1)Nc1nccs1 | 67.3% |
| Cc1ccc([P+](Cc2ccc([N+](=O)[O-])cc2)(c2ccc(C)cc2)c2ccc(C)cc2)cc1 | -43.8% (active) |
| CC(C)(C)NC/C(=C\c1ccccc1)C(=O)c1ccccc1 | 1.97% (active) |
| O=C1/C(=C/c2cccs2)CCC/C1=C\c1cccs1 | 93.8% |
| C[N+]1(CC2CO2)CCCCCC1 (stereo unspecified) | 109% |
| COCC[C@H]1CCC/C=C/[C@@H]2C[C@H](O)C[C@H]2[C@H](O)/C=C/C(=O)O1 | 3.25% (active) |
| CC(C)CCSc1nc(-c2ccc(F)cc2)c(C#N)c(N2CCN(C)CC2)n1 | 73.8% |
| COc1cccc(-c2nc(-c3ccc(NC(=O)OC(C)C)cc3)[nH]c2-c2ccnc(Br)c2)c1 | -39.9% (active) |
| CC(=O)OCC(=O)C1(O)C(C)CC2C3C=C(C)C4=Cc5c(cnn5-c5ccccc5)CC4(C)C3C(O)CC21C (stereo unspecified) | 14.7% |
| O=C(/C=C/c1nnc2n(Cc3ccccc3)c(=O)c3c4c(sc3n12)CCCC4)c1ccccc1 | 43.5% |
